Records with an inconclusive call do not appear. A call without a number means that no potency is given here. Activity calls are given as the source filed them. Calls follow the shape of the dose curve; as a rule, active = well fitted inhibition curve with a large enough effect; inconclusive = small, poorly fitted or top-dose-only effect; inactive = flat fitted curve, though single readings scatter.

Calcium and integrin-binding protein 1 (Homo sapiens), sequence (Q99828 whole entry, looked up): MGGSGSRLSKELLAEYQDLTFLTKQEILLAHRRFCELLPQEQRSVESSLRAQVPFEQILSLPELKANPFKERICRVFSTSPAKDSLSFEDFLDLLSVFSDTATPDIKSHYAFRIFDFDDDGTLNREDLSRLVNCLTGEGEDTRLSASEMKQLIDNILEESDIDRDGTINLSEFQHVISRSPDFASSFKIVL

The experiment concerns the target Calcium and integrin-binding protein 1 (Homo sapiens) (UniProt Q99828). In words: Primary qHTS for Identification of Calcium Integrin Binding Protein 1 (CIB1) Competitor (AID 1508620). Also: top concentration of the series differs between compounds. Particulars: CIB1-GST / FITC-alphaIIb peptide fluorescence polarization; series mostly up to 57.7 µM. Put shortly:
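Fluorescence polarization competition: GST-tagged CIB1 (1 uM final) preincubated with compound 15 min at room temperature, then FITC-labelled alphaIIb peptide (100 nM final) added. After 15 min at room temperature, polarization read at Ex 480/Em 540.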
(In general: In qHTS, concentration-response curves come from the screen itself.)
On to `C=C1CC[C@H]2[C@@H](/C=C(\C)C(=O)[C@@]3(OC(C)=O)C[C@H](C)[C@H](OC(C)=O)[C@@H]3[C@H]1OC(C)=O)C2(C)C`, for which the Potency result is “inactive”.

`C[C@@H]1CCC2C(C)(C)[C@H](O)CC[C@]2(C)[C@@]12Cc1c(O)cc3c(c1O2)CN(CCO)C3=O` (some centres undefined): the Potency entry is “inactive”.

As for `CC(C)C1=CC2=CCC3[C@](C)(CCC[C@@]3(C)C(=O)O)C2CC1O` (some centres undefined), the Potency entry is “inactive”.

For the compound `C#C[C@]1(O)CC[C@H]2[C@@H]3CCC4=C/C(=N/O)CC[C@@H]4[C@H]3CC[C@@]21CC`, the Potency entry was “inactive”.

In the case of `O=S(=O)(NC1CCNCC1)c1cc(S(=O)(=O)c2ccccc2)ccc1C(F)(F)F`, the Potency result was “inactive”.

Regarding `CC(C)=CCC/C(C)=C/CC/C(C)=C/CC[C@]1(C)CCc2cc(O)cc(C)c2O1`, the Potency entry was “inactive”.

Take `C[C@]1(OC(=O)/C=C/c2ccccc2)C[C@H](O)[C@]2(O)C=CO[C@@H](O[C@@H]3O[C@H](CO)[C@@H](O)[C@H](O)[C@H]3O)C12` (some centres undefined): the Potency result was “inactive”.

Turning to `CN1C(=O)c2ccccc2NC(=O)[C@]12O[C@@H]2c1cccc(O)c1`, the Potency result was “inactive”.

On to `CC(C)(OC1OC(CO)C(O)C(O)C1O)C1CCC(O)(CO)C2CC(O)C(C)(O)C2C1` (centres undefined), for which the Potency entry was “inactive”.

Regarding `C/C(=C\CO)CC/C=C(\C)C(=O)O[C@H]1[C@H](OC2OC=C(C(=O)O)C3CCC(C)(O)C23)O[C@H](CO)[C@@H](O)[C@@H]1O` (some centres undefined), the Potency entry was “inactive”.

`c1ccc(Cc2ncc3c(n2)CCNCC3)cc1`: the Potency entry is “inactive”.

In the case of `Nc1nc(CC(=O)Nc2ccc(CCNCC(O)c3ccccc3)cc2)cs1` (centres undefined), the Potency entry is “inactive”.

`COc1cccc2c1CCC[C@H]2CN(C)CCc1ccc2ccoc2c1`: the Potency entry is “inactive”.

As for `CC(C)C(=O)c1cn(CC(=O)COc2ccc(Oc3ccccc3)cc2)c2ccc(C(=O)O)cc12`, the Potency result is “inactive”.

In the case of `COC(=O)C1C(c2ccc(O)cc2)C(C(=O)OC)C1c1ccc(O)cc1` (centres undefined), the Potency result is “inactive”.

On to `COc1cc2c(Nc3ccc(Cl)c(Cl)c3F)ncnc2cc1OCC1C[C@@H]2CN(C)C[C@@H]2C1` (some centres undefined), for which the Potency entry is “inactive”.

In the case of `COc1cc(-c2cccc(O)c2)cc2c1OCO2`, the Potency entry was “inactive”.

For `C[C@@H]1CC[C@]2(C(=O)O)CC[C@]3(C)C(=CCC4[C@]5(C)C(CC[C@]43C)C(C)(C)[C@@H](O)[C@H](O)[C@@H]5O)C2[C@]1(C)O` (some centres undefined), the Potency entry is “inactive”.

In the case of `O=C(/C=C/c1ccc(O)cc1)OCC1=C[C@@H](O)[C@@H]2C=CO[C@@H](O[C@@H]3O[C@H](CO)[C@@H](O)[C@H](O)[C@H]3O)[C@H]12`, the Potency entry is “inactive”.

With `C/C=C(\C)C(=O)O[C@H]1[C@@H](O[C@]2(COC(=O)CC(C)C)O[C@H](COC(=O)C(C)C)[C@@H](OC(C)=O)[C@@H]2O)O[C@H](COC(C)=O)[C@@H](O)[C@@H]1O`, the Potency entry was “inactive”.

As for `COC(=O)C12C(=O)C(C)=C(O)C1(C)C(C)=CC1C34CCC(OC3=O)C(C)(C)C4CCC12C` (centres undefined), the Potency entry is “inactive”.

For the compound `COC(=O)C1C(CC(C)=O)C=CC(O)C12Oc1cc(C)cc(O)c1C2=O` (centres undefined), the Potency result is “inactive”.

Consider `CC(C)(O)CNc1nc(Nc2ccnc(C(F)(F)F)c2)nc(-c2cccc(C(F)(F)F)n2)n1`, for which the Potency entry is “inactive”.

As for `O=C1CC(c2ccc([N+](=O)[O-])cc2)=NN1c1ccccc1`, the Potency result was “inactive”.

`CC1CCC2(C)C(CC(O)C(O)C23CO3)C1(C)CCC1=CC(O)OC1=O` (centres undefined): the Potency entry was “inactive”.

On to `C[C@@H]1C(=O)O[C@H]2CC34[C@H]5C[C@@H](C(C)(C)C)C36[C@@H](OC(=O)[C@@H]6O)O[C@@]4(C(=O)O5)[C@]21O` (some centres undefined), for which the Potency result was “inactive”.

As for `CC1=CC(=O)C[C@H]2[C@@H]1CC[C@@H](C)[C@]21CO[C@H](c2ccoc2)C1=O`, the Potency result is “inactive”.

Consider `C[C@H]1[C@H](C)CC[C@]2(C(=O)O)CC[C@]3(C)C(=CC[C@@H]4[C@@]5(C)C[C@@H](O)[C@H](O)[C@@](C)(CO)[C@@H]5CC[C@]43C)[C@H]12`, for which the Potency entry is “inactive”.

Take `COC1CC(=O)C23C(=O)NC(CC(C)C)C2C(C)C(C)=CC3/C=C(\C)CCC1O` (centres undefined): the Potency result was “inactive”.

In the case of `CC1(C)C(=O)N2c3ccccc3[C@]3(CC(n4cnc5ccccc5c4=O)C(=O)O3)[C@H]2N1O` (some centres undefined), the Potency entry is “inactive”.

Turning to `CC(=C/C(=O)O)/C=C/[C@]1(O)[C@@]2(C)CO[C@]1(C)C[C@H](O[C@@H]1O[C@H](CO)[C@@H](O)[C@H](O)[C@H]1O)C2`, the Potency result is “inactive”.

Consider `NCc1c[nH]c(=S)n1C1CCc2c(F)cc(F)cc2C1` (centres undefined), for which the Potency entry is “inactive”.

For `C=C1CC[C@H]2[C@@](C)(CCC(O)[C@@]2(C)CO)[C@@H]1C/C=C(/C(=O)O)C(O)CO` (some centres undefined), the Potency entry is “inactive”.

Turning to `COC12CC3C(C(C)C1=CC(=O)O2)C(O)C(OC(C)=O)C1C(C)(C)C(OC(C)=O)CCC31C` (centres undefined), the Potency result was “inactive”.

On to `CC(=O)OC[C@]12[C@H](OC(C)=O)C(=O)[C@@H]3[C@@H](OC(C)=O)[C@@]14O[C@@]3(C)COC(=O)c1cccnc1[C@@H](C)[C@H](C)C(=O)O[C@@H]([C@H](OC(C)=O)[C@@H]2OC(C)=O)[C@]4(C)O`, for which the Potency result was “inactive”.

Turning to `CC(C)(O)c1ccc2c(c1)C(=O)CC1[C@](C)(CO)CCC[C@]21C` (some centres undefined), the Potency result is “inactive”.

Take `CCC[C@@H]1C[C@@H](C(=O)N[C@@H]([C@H]2O[C@H](SC)[C@H](OP(=O)(O)O)[C@@H](O)[C@H]2O)[C@H](C)Cl)N(C)C1`: the Potency result is “inactive”.

On to `COc1cc(O[C@@H]2O[C@H](CO)[C@@H](O)[C@H](O)[C@H]2O)c(CCC(=O)OC[C@H]2O[C@@H](Oc3cc(OC)c(C4OC(=O)C(C)(O)C4O)cc3CCC(=O)O)[C@H](O)[C@@H](O)[C@@H]2O)cc1C1OC(=O)C(C)(O)C1O` (some centres undefined), for which the Potency entry is “inactive”.

With `O=C(NN1CCCCC1)c1nn(-c2ccc(Cl)cc2Cl)c(-c2ccc(C#Cc3ccc(C(F)(F)F)cc3)s2)c1CNS(=O)(=O)N1CCCC1`, the Potency result is “inactive”.

The values are drawn from PubChem BioAssay (NCATS).
